BCLXL inh: Bcl-xL (human) inhibition. 320,000 tested, 0.7% active. inhibition, % at 10.9 µM. GST-Bcl-xL / FITC-Bim BH3 peptide fluorescence polarization. Q07817;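 active = inhibition above the mean of all tested compounds plus 3 SD, cutoff set per campaign, cut at about 30% in these data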;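 also: 0% = DMSO wells and 100% = unlabeled Bim-BH3 peptide competitor; inhibitors lower millipolarization by displacing the labeled peptide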
GLD-1 TGE inh: GLD-1-TGE RNA interaction inhibition (C. elegans); inhibition, % at 5.96 µM; Q17339; 320,000 tested, 0.44% active; purified GLD-1 + fluorescein TGE RNA, fluorescence polarization;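 active = percent inhibition above a per-plate cutoff, the plate mean of test compounds plus 3 SD, cut at about 30% in these data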;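 also: 0% = DMSO wells with GLD-1 and probe and 100% = wells lacking GLD-1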
MCL1 BIM primary: disrupts human MCL1 binding to BIM-BH3 peptide | Q07820 | GST-MCL1 / FITC-Bim-BH3 fluorescence polarization | inhibition, % at 10.9 µM | 320,000 tested, 0.68% active;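 active = inhibition above the mean inhibition of all tested compounds plus 3 SD, set per campaign, cut at about 40% in these data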;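 also: 0% = DMSO wells and 100% = unlabeled Bim-BH3 peptide control; higher means more loss of mP so more displacement of Bim peptide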
Target sequence (Q07820 whole entry, looked up): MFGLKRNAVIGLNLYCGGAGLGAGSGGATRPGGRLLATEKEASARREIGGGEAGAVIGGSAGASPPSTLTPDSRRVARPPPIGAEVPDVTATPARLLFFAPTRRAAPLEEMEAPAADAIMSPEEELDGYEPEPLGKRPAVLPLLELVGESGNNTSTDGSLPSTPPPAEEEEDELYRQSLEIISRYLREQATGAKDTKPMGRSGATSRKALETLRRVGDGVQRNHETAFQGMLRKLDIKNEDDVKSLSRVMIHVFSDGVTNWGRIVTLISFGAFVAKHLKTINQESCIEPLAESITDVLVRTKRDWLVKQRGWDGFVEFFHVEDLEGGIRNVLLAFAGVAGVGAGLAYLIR
MEX-5 binding: C. elegans MEX-5 TCR-2 RNA binding activity; Q9XUB2; MEX-5/FITC-TCR2 RNA binding, fluorescence polarization; hits give low values; activity score (negative = inhibition of binding), % at 10 µM; 300,000 tested, 0.38% active; AID 1832;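 active = inhibition past about -25% in most replicates, and total fluorescence under double the plate's negative control median, limit read from the data; inconclusive = replicates evenly split on the limit, or fluorescence at least double controls; inactive = too little inhibition in most replicates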;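 also: 0% = DMSO and -100% = 5 µM competing unlabeled TCR2 RNA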
EBV gp42 block: inhibitors of Epstein-Barr virus glycoprotein 42; Q1HVG2; Fluorescence polarization binding assay, mP read-out; inhibition, % (tested at 21.74 µM); 220,000 tested, 0.42% active; in the data active = inhibition above about 50%
Target sequence (Q1HVG2 whole entry, looked up): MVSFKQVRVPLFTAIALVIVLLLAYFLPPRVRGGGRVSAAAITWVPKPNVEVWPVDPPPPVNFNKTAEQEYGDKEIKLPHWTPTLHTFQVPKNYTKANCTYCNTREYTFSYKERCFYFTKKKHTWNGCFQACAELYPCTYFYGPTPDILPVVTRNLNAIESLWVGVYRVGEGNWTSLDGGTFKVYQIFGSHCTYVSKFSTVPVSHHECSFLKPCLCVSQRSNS
E coli Lon inh: inhibitors of E. coli Lon protease. P0A9M0. purified E. coli Lon protease, fluorescence polarization. inhibition, % at 7.94 µM. 360,000 tested, 0.42% active. AID 602123; in the data active = inhibition above about 13%, passing the limit was not always enough;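 also: 0% = enzyme with probe and DMSO and 100% = no enzyme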
eLon confirm: E. coli Lon inhibition confirmation. shares compounds with E coli Lon inh. purified E. coli Lon, fluorescence polarization. inhibition, % at 7.94 µM. 1,400 tested, 31% active. AID 602230; in the data active = inhibition above about 16%;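 also: 0% = enzyme with probe and DMSO and 100% = no enzyme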
* hit, by the source's call; i = inactive; ? = inconclusive; . = not tested or not shown; + = active, no number. Hits are enriched below; roughly 1.5% of the tested compounds scored in any of these assays.

SMILES	BCLXL inh	GLD-1 TGE inh	MCL1 BIM primary	MEX-5 binding	EBV gp42 block	E coli Lon inh	eLon confirm
O=S(=O)(Nc1cccc(S(=O)(=O)N2CCCC2)c1)c1ccc(Cl)cc1	.	3	.	.	.	101*	-4
CCOC(=O)c1cc(NC(=O)c2ccccc2)c(=O)oc1-c1ccccc1	0	-3	5	1	-21	3	.
CCN(CC)S(=O)(=O)c1ccc(N2CCOCC2)c(NC(=O)CN2C(=O)NC3(CCCC3)C2=O)c1	.	.	.	.	.	-9	.
Cc1ccc2nc(N3CCN(C)CC3)c(C=O)c(=O)n2c1	34*	16	38	-6	.	64*	-1
CCCCn1c(N)c(N(CCC(C)C)C(=O)C2=COCCO2)c(=O)[nH]c1=O	16	12	20	-11	.	36*	5
Cc1ccc(S(=O)(=O)NNC(=S)Nc2ccccc2)cc1	2	-3	9	-2	-6	22*	-6
O=CNCCCc1nc2ccccc2n1CCc1ccccc1	.	.	.	4	.	18*	5
O=C(Nc1cccc(Cl)c1)Nn1cnnc1	3	0	-1	0	-17	104*	-1
CCOc1ccc(CCNC(=O)c2c(C)nn(-c3ccccc3)c2Cl)cc1OCC	1	8	-1	2	.	-6	.
COc1cc(OC)cc(C(=O)NCC(=O)Nc2ccc(-c3ccccc3)cc2)c1	1	3	3	-1	.	-2	.
COc1cccc(CNC(=O)COC(=O)c2ccc(N3CCCC3=O)cc2)c1	.	.	.	.	.	-8	.
CCOC(=O)NC(=O)/C(C#N)=C\Nc1sccc1C(=O)OC	+	+	+	-8	12	+	2
Cc1cc(C)c(Cn2c(=O)n(CCCC(=O)NCc3ccco3)c(=O)c3ccccc32)c(C)c1	-1	-1	-12	-2	.	18*	-7
CCN(CC)C(=O)C1=C(C)N(Cc2ccc(F)cc2)C(=O)C(CC(=O)NC(c2ccccc2)c2ccccc2)C1 (configuration not stated)	.	.	.	.	.	-1	.
O=[N+]([O-])/C(Cl)=C(/NCCO)C(Cl)=C(Cl)Cl	.	.	.	.	.	-15	.
CCn1c(CCC(=O)N(C)CC(=O)Nc2cccc(F)c2)nc2cc(S(=O)(=O)N(C)C)ccc21	-19	3	-19	0	.	15*	5
CCc1ccc(NC(=O)CSc2nnnn2-c2cccnc2)cc1	-7	1	-8	-1	.	11	.
COC(=O)CNC(=O)C1Nc2ccc(OC(F)(F)F)cc2C2C=CCC12 (configuration not stated)	-1	-6	3	-1	.	-13	.
COc1cc(-c2nc3ccc(C)cn3c2NCc2ccccc2)ccc1-c1cccc(Cl)c1	.	5	.	.	.	-13	.
COCCN1CCn2c(nc3cc(NC(C)=O)ccc32)C1	17	3	14	-1	.	1	.
COc1ccccc1-c1nc2n(n1)C(c1ccc(Cl)cc1)C(C(N)=O)=C(C)N2 (configuration not stated)	9	3	11	2	-19	16*	-8
O=C1C2C3c4ccccc4C(c4ccccc43)C2C(=O)N1Cc1ccco1 (configuration not stated)	4	3	7	-1	.	20*	4
O=C(O)CSCC(=O)Nc1ccccc1SCCS(=O)(=O)c1ccc(Cl)cc1	.	.	.	1	.	-2	.
CC1NC(=O)c2ccccc2-n2c1nc1ccc(F)cc1c2=O (configuration not stated)	.	.	.	.	.	1	.
COc1ccc(OC)c(CN2CCCCCC2)c1	0	8	8	-2	.	21*	121*
SMILES	BCLXL inh	GLD-1 TGE inh	MCL1 BIM primary	MEX-5 binding	EBV gp42 block	E coli Lon inh	eLon confirm
Cc1ccc(OCC(=O)Nc2ccc3c(c2)C(=O)NC3=O)cc1	2	-2	-1	0	.	0	.
C=CCOc1ccccc1CNc1ccc2[nH]c(=O)[nH]c2c1	7	-3	1	-1	0	25*	-3
Cc1ccc(CN2C(=O)C(CC(C)C)Nc3ncnc(N4CCCCC4)c32)cc1 (configuration not stated)	.	.	.	.	.	-3	.
Cc1ccc2nc(N3CCN(c4ccccc4)CC3)c(C=O)c(=O)n2c1	5	2	11	-1	6	8	.
CCOCCCNC(=O)C(NC(=O)c1ccccc1O)c1ccc(Cl)cc1 (configuration not stated)	2	0	-3	1	1	18*	-19
Cc1cccc(S(=O)(=O)N2CN(Cc3ccco3)c3nc4ccccc4nc32)c1	25	19	24	-3	-10	59*	-13
O=C(NCCN1CCOCC1)c1cc(S(=O)(=O)NCCCN2CCCC2=O)ccc1Cl	5	-1	11	-2	-9	40*	10
O=C(CN1CCSCC1)N/N=C/c1ccc(F)c(F)c1	2	6	-2	1	-17	27*	-1
COc1cccc(OCC(O)CN2CCN(c3ccc(F)cc3)CC2)c1 (configuration not stated)	4	1	8	4	.	20*	-14
O=C1C(=O)c2ccccc2C(O)=C1CCCCl	5	1	1	0	-17	77*	5
Cn1c(-c2ccc([N+](=O)[O-])cc2)nc2ccccc21	3	6	-5	1	-12	5	.
CCOc1ccc(C(C(=O)NC2CCCCC2)N(C(=O)c2csnn2)C2CC2)cc1 (configuration not stated)	0	2	-9	3	.	24*	7
O=C(CN1C(=O)NC2(CCCCCC2)C1=O)NCCc1ccccc1	0	4	-3	.	.	-2	.
CC(=O)N1CCN(S(=O)(=O)c2ccc(S(=O)(=O)N3CCCC(C)C3)cc2)CC1 (configuration not stated)	2	0	-3	-1	.	22*	-14
O=c1nc2ccccc2c(NS(=O)(=O)c2ccccc2)n1-c1ccccc1	2	-1	4	2	-19	61*	6
Cc1ccc(S(=O)(=O)Nc2ccc3c(c2)CC(=O)N([C@H](C)CO)C[C@@H](C)[C@H](CN(C)S(=O)(=O)c2ccccc2)O3)cc1	.	12	.	.	.	-12	.
Cc1ccc(-c2nc3s/c(=C\c4ccco4)c(=O)n3n2)cc1	9	7	18	-1	-32	-12	.
CCOc1cc(C2C(C#N)=C(N)OC(C)=C2C(C)=O)cc(Br)c1O (configuration not stated)	115*	88*	138*	-69*	51*	24*	13
O=C(COC(=O)c1ccccc1C(=O)OCC(=O)NCCc1c[nH]c2ccccc12)NCCc1c[nH]c2ccccc12	3	-5	-2	-2	.	32*	-5
Cc1ccc(C2=NN(C(=O)CCCC(=O)O)C(c3ccco3)C2)cc1 (configuration not stated)	7	-1	1	0	3	19*	-4
O=C(c1ccco1)[C@@H]1[C@@H]2C(=O)N(c3ccc(Br)cc3)C(=O)[C@@H]2C2c3ccccc3C=CN21 (some centres not stated)	.	.	.	.	.	-8	.
COc1ccc(CCNC(=O)C(C)SCc2ccccc2)cc1 (configuration not stated)	5	3	11	1	3	19*	-5
N#C/C(=C\c1cccn1S(=O)(=O)c1cccc(C#N)c1)S(=O)(=O)c1ccc(F)cc1	.	.	.	.	.	-9	.
CCc1nn2c(=O)cc(COc3ccc(/C=C4\C(=N)N5N=C(CC(C)C)SC5=NC4=O)cc3)nc2s1	6	3	7	-2	9	.	.
CCN(CC)S(=O)(=O)c1ccc(N2CCCC2)c(NC(=O)CN2C(=O)NC3(CCCC3)C2=O)c1	3	9	-4	0	.	22*	-4
